Measured values: PubChem BioAssay
Calls of active or inactive are those of the source.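 Rule for the calls: active = signal rise over 3 SD above mean of control wells given weak agonist, in both repeats and first screen; inactive = the rest.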

Test system: TRPC4 (mouse), co-expressed with 5HT1a in HEK293
Test: enhancement of serotonin-evoked TRPC4 response – cell-based, second counter screen, HEK293 TRPC4/5HT1a, Fluo-4, counter-screen for TRPC4 potentiator project, confirmation (AID 434979)
Settings: Fluo-4 calcium flux, at 10 µM, serotonin added at its EC20 dose

Compound | outcome
CC1CCCCN1S(=O)(=O)c1ccc(C(=O)N(CCCN(C)C)c2nc3ccc(Br)cc3s2)cc1 (stereo not given) | inactive
CC(C)(C)C(=O)NC(=S)NNC(=O)c1ccc(-c2ccccc2)cc1 | inactive
CCCOc1ccc(C(=O)NNC(=S)NC(=O)c2ccccc2)cc1 | inactive
OCCN1CCN(Cc2cc(Br)cc(Br)c2O)CC1 | inactive
c1ccc(Nc2nc(Nc3ccccc3)nc(N3CCNCC3)n2)cc1 | inactive
O=c1c2cc(Br)ccc2nc(-c2cccc(C(F)(F)F)c2)n1O | inactive
COc1cc(OC)cc(C(=O)NC(=S)NNC(=O)[C@H]2C[C@@H]2c2ccccc2)c1 | inactive
c1ccc2c(c1)CCN(c1ncnc3c1[nH]c1ccccc13)C2 | inactive
O=C(CCc1ccccc1)NNC(=S)NC(=O)c1ccc(Cl)cc1 | inactive
Cc1cccc(C(=O)NNC(=S)NC(=O)c2cccs2)c1 | inactive
CN(C)CCCN(C(=O)c1ccc(S(=O)(=O)N2CCCCCC2)cc1)c1nc2ccc(F)cc2s1 | inactive
CC[C@@H](C(=O)[C@@H](C)[C@@H](O)[C@H](C)CCc1ccc(C)c(O)c1C(=O)O)[C@H]1O[C@](CC)([C@H]2CC[C@](O)(CC)[C@H](C)O2)C[C@@H]1C | inactive
Cc1occc1C(=O)NNC(=S)NC(=O)COc1ccc(Cl)cc1Cl | inactive
COc1cc(OC)cc(C(=O)N[C@H](C(=O)OCC(=O)NC(C)c2ccccc2)C(C)C)c1 (stereo not given in full) | inactive
O=C(NC(=S)NNC(=O)[C@H]1C[C@@H]1c1ccccc1)c1cccc(F)c1 | inactive
CCOc1ccccc1OCC(=O)Nc1cc(S(=O)(=O)N2CCCCC2)ccc1N1CCN(CC)CC1 | inactive
Cc1onc(-c2c(F)cccc2Cl)c1C(=O)N1CCN(c2ncc(Br)cn2)CC1 | inactive
CCOC(=O)C1=NN(C(=O)c2ccc(C)cc2)C(O)(c2ccc(Cl)cc2)C1 (stereo not given) | inactive
COc1ccc(/C=C/CN2CCCC(C(=O)c3ccc(OC)c(F)c3)C2)cc1 (stereo not given) | inactive
NCCSc1c(-c2ccc(Cl)cc2)[nH]c2ccccc12 | inactive

Compound | outcome
COc1ccc(C(CNC(=O)c2cccc(NS(=O)(=O)c3ccc(C)c(F)c3)c2)N(C)C)cc1 (stereo not given) | inactive
CCCOc1ccc(C(=O)NNC(=S)NC(=O)c2cccs2)cc1 | inactive
CCOC(=O)C1CCCN(C(c2ccccn2)c2c(C)[nH]c3ccccc23)C1 (stereo not given) | inactive
Cc1ccc(NS(=O)(=O)c2ccc(C(=O)N3CC(C)CC(C)C3)cc2)cc1 (stereo not given) | inactive
COC(=O)C1=NN(C(=O)c2cccc(Br)c2)C(O)(c2ccc(Cl)cc2)C1 (stereo not given) | inactive
Cc1cc(C)c(CN2CCN(Cc3ccc(C)o3)C(CCO)C2)c(-n2cccn2)c1 (stereo not given) | inactive
CCOc1ccc2ncc(C(=O)c3ccc(OC)cc3)c(N3CCN(CC)CC3)c2c1 | inactive
CC(C)(C)c1cc(CCC(=O)NNC(=S)NC(=O)c2ccccc2)cc(C(C)(C)C)c1O | inactive
COc1ccccc1C(=O)NNC(=S)NC(=O)c1sc2ccccc2c1Cl | inactive
O=C1CC(O)(C(F)(F)F)Oc2c1ccc1ccccc21 (stereo not given) | inactive
CCCc1ccc(OCC(=O)NNC(=S)NC(=O)c2ccco2)cc1 | inactive
Cc1ccccc1OCC(=O)NNC(=S)NC(=O)c1ccco1 | inactive
CCCOc1ccc(C(=O)NC(=S)NNC(=O)c2c(-c3ccccc3)noc2C)cc1 | inactive
Cc1cc(OCCCn2ccnc2)cc(C)c1Cl | inactive
CCN1CCN(c2c(S(=O)(=O)c3ccc(C)c(C)c3)cnc3ccc(F)cc23)CC1 | inactive
Cc1cccc(C(=O)NC(=S)NNC(=O)c2cccs2)c1 | inactive
Cc1ccc(C)c(-n2cc(CNCCc3cnccn3)c(-c3ccccc3)n2)c1 | inactive
Cc1ccc2c(C)c(C(=O)N(Cc3cccs3)C3CCS(=O)(=O)C3)oc2c1 (stereo not given) | inactive
CC(C)(C)c1ccc(C(=O)NC(=S)NNC(=O)c2cccs2)cc1 | inactive
CCCCN(CC)CCCNC(=O)Cn1nc(Cc2ccncc2)c2ccccc2c1=O | inactive
